# Compound activity from PubChem.
# The sample as a whole holds a higher share of hits than the screen did.
# MgrA DNA FP: S. aureus MgrA activity modulators, primary screen, biochemical, S. aureus Newman, fluorescence polarization; MgrA-DNA binding; inhibition, % (no concentration beside the values); 84,000 compounds, 0.13% hits; AID 602314, 2012; in the data active = inhibition above about 30%, passing the limit was not always enough;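 also: 0% = protein plus DNA without compound and 100% = DNA alone without protein; higher means less MgrA bound to DNA so lower polarization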
# Numbers without * were called inactive.
SMILES,MgrA DNA FP
Cc1c(=O)n(OCc2ccc(Cl)cc2)c2ccccc2[n+]1[O-],0.2
CN1CCCc2cc(/C=C3\CCC(C4CCCC4)C3=O)ccc21 (stereo unspecified),-1.3
O=C(CCN1C(=O)c2ccccc2C1=O)N1CCN(c2cccc(Cl)c2)CC1,-0.4
O=C(O)c1cccc(-n2cccc2)c1,34.8
COc1ccc(C(=O)CSc2nc(SCC(=O)c3ccc(OC)cc3)c3ccccc3n2)cc1,-1.4
CCN(CC)Cc1cc(O)c(CN(CC)CC)cc1O,59.5*
CC(C)(O)C1Cc2cc(/C=C/C(=O)O)c(O)cc2O1 (stereo unspecified),20.1
COc1ccc(/C(C)=N/O)cc1CN1CCOCC1,2.6
COC(=O)COc1ccc(/C=C2\C(=O)NC(=S)N(c3ccccc3)C2=O)cc1OC,8.1
Cc1ccc(C)n1C(CC(=O)O)c1ccc(F)cc1 (stereo unspecified),31.4
Cc1ccc(-c2cc(-c3ccc4c(c3)OCO4)c(C#N)c(N)n2)cc1,0.2
CC1=NN(c2cccc(C(=O)O)c2)C(=O)/C1=C\c1ccc(-c2ccc(Cl)c(C(=O)O)c2)o1,8.0
Cc1c([N+](=O)[O-])c([N+](=O)[O-])nn1CC(=O)Nc1cc(Oc2cccnc2)cc([N+](=O)[O-])c1,0.6
COC(=O)C1=C(C)N=c2s/c(=C3\C(=O)N(C)c4ccccc43)c(=O)n2C1c1cccs1 (stereo unspecified),3.0
CC1CN(C(=O)Cc2ccc(Cl)cc2)CC(C)O1 (stereo unspecified),-2.5
CN(C)/C=C/C=C/c1cc(=O)cc(/C=C/C=C/N(C)C)o1,99.7*
O=C1N=C2C=CC=CN2C(=O)C1Cc1ccccc1 (stereo unspecified),-0.5
O=C(O)CCN1C(=O)/C(=C/c2ccco2)SC1=S,51.4*
N#Cc1c(C(F)(F)F)cc(-c2cccs2)[nH]c1=O,3.2
C/C(CCn1c(=O)sc2ccccc21)=N\NC(N)=S,1.0
CCN(CC)Cc1cc(C2N(C(C)=O)c3cccc4cccc(c34)N2C(C)=O)ccc1O,-1.2
O=C(COc1ccc2ccc(=O)oc2c1)NC1CC1,-0.9
O=c1cc(O)c2sc3nc(-c4ccco4)cc(C(F)(F)F)c3c2[nH]1,88.0*
COc1ccc(C2CC(=O)C3=C(C2)NC(C)=C(C(=O)OC2CCCC2)C3c2ccc([N+](=O)[O-])cc2)cc1 (stereo unspecified),-0.6
CC(O)(C#CC12CC3CC(CC(C3)C1)C2)c1cccs1 (stereo unspecified),1.9
SMILES,MgrA DNA FP
CC(C)c1ccc(C2C(C#N)=C(N)C(C#N)(C#N)C3=CCN(C)CC32)cc1 (stereo unspecified),8.7
CC(C)(C)C(=O)C1C2C3COC(O3)C(=O)C2C2C=Cc3ccccc3N21 (stereo unspecified),41.5*
CCOc1ccc(Nc2cnnc(Nc3ccc(OCC)cc3)n2)cc1,0.9
Cc1ccc2c(Sc3ccc(Cl)cc3)c(C(=O)O)[nH]c2c1,13.8
CCOc1ccc(S(=O)(=O)NCc2ccncc2)cc1C(C)C,-2.0
CCc1ccc(NC(=O)c2cc3c(=O)n(CC)c4ccccc4c3s2)cc1,3.1
CCC(C)N(C(=O)Nc1cc(C)ccc1OC)C(C)CC (stereo unspecified),-5.1
O=c1cc(O)c2sc3nc(-c4ccccc4)ccc3c2[nH]1,3.3
CC(C(=O)O)N1C(=O)/C(=C/c2ccco2)SC1=S (stereo unspecified),38.0
CN1C(=O)/C(=C\c2ccc(-c3ccccc3C(=O)O)o2)C(=O)N(c2ccccc2)C1=S,62.0*
COc1ccc(C2Sc3ccccc3N(CCN(C)C)C(=O)C2OC(C)=O)cc1 (stereo unspecified),0.9
O=C1/C(=C/c2ccco2)SC(=S)N1CCc1ccccc1,5.0
Nc1ccccc1C1CC1,-1.3
COC(=O)C(C(=O)OC)C(Nc1ccccc1)c1ccccc1 (stereo unspecified),101.2*
C=CCNc1ccccc1C(=O)NCC(=O)OCC,-1.7
O=C(Cn1nnc(-c2ccccc2)n1)Nc1ccccc1,-0.2
CCOc1ccc(-c2cc(OC)c3c(C)oc(C)c3c(=O)c2)cc1,33.8
O=C1c2cccc3cc([N+](=O)[O-])cc(c23)C(=O)N1Cc1ccncc1,-1.2
Cc1ccc(S(=O)(=O)/C(C#N)=C/c2ccccc2)cc1,3.3
CC1=C/C(=N\S(=O)(=O)c2ccccc2)C=CC1=O,37.8
Cc1ccc(S(=O)(=O)/C(C#N)=C/C2=Cc3ccccc3OC2)cc1,62.1*
O=c1c(-c2ccc(Oc3ccccc3)cc2)[n+]([O-])c2ccccc2n1O,5.0
O=C(O)c1cccc(-c2ccc(/C=c3/sc4nc5ccccc5n4c3=O)o2)c1,43.8*
Cc1cc(N)n(C2CCOC(C)(C)C2)n1 (stereo unspecified),-1.2
CCC(C)N1C(=O)/C(=C\c2cnn(-c3ccccc3)c2)C(=O)NC1=S (stereo unspecified),63.2*
SMILES,MgrA DNA FP
O=C(Nc1nc2c(s1)CCCC2)c1ccncc1,41.7*
CCN1CC=C2C(C1)C(c1ccc(Cl)s1)C(C#N)=C(N)C2(C#N)C#N (stereo unspecified),41.7*
O=C(N/N=C/c1cccs1)c1ccccc1CO,-2.2
Cc1cc(C)c2nc3s/c(=C/c4ccc(-c5ccccc5C(=O)O)o4)c(=O)n3c2c1,9.4
N#Cc1c(=O)n(O)c2ccccc2[n+]1[O-],48.6*
CC(C)OC(=O)c1cc2c(ccn2-c2ccc(F)cc2)n1CCC#N,0.8
CCCn1c(-c2ccc(OC)c(OC)c2)nc2ccccc21,-0.6
FC(F)(F)c1cc(-c2ccco2)nc(-n2cccn2)n1,3.8
Nc1nc(-c2cc3c(cc2Br)OCCO3)cs1,0.8
CCCN1CC=C2C(C1)C(c1ccc(C(=O)OC)cc1)C(C#N)=C(N)C2(C#N)C#N (stereo unspecified),9.2
CCOc1ccc(NC2=CC(=O)C=CC2=O)cc1,56.0*
O=C(O)c1ccc(CNCc2ccccc2)s1,-0.2
CCCc1oc(C(=O)O)cc1CN(CC)CC,-7.3
COc1ccc(S(=O)(=O)/C=C/c2ccccc2)cc1,1.6
NC(=O)c1ccc(NC(=O)COC(=O)/C=C/c2ccc(Cl)cc2)cc1,-0.5
C=Cc1c(C)/c2[n-]/c1=C\c1[n-]c(c(CC)c1C)/C=c1\[n-]c3c(c1C)C(=O)C(C(=O)[O-])C=3c1[n-]c(c(C)c1CCC(=O)[O-])\C=2.[Cu].[Na+].[Na+] (stereo unspecified),88.0*
CC(=O)Nc1ccc2c(C)cc(=O)[nH]c2c1,0.7
CCOC(=O)c1c(CN2CCN(c3ccccc3C)CC2)n(-c2ccccc2)c2cc(Br)c(OC(C)=O)cc12,-2.9
COC(=O)C1=C(C)N(C)C(=O)/C1=C\c1cc(C)n(-c2ccc(C)cc2)c1C,0.7
Cc1ccc(N2C(=O)NC(=O)/C(=C\c3ccc(-c4ccccc4C(=O)O)o3)C2=O)cc1,4.7
CC1(C)CC(=O)C2=C(C1)OC(N)=C(C#N)C2c1ccccc1 (stereo unspecified),2.2
O=C(O)c1ccc(N2CCCC2)cc1,-5.6
O=C(CS(=O)(=O)Cc1ccccc1)N1CCCc2ccccc21,-3.5
O=C(O)c1cc2c3c(c1)C1C=CCC1C(c1ccccc1)N3CC1CC=CC21 (stereo unspecified),49.3
